Source: ChEMBL document CHEMBL3988442, “University of Dundee, Small-Polar-MMV Screening Library” (2021)

Each compound was assayed against T1, Arginase-2, mitochondrial (Homo sapiens) (UniProt P78540) (assay: in vitro enzyme assay to detect the production of urea directly proportional to the activity of Arginase II). Conditions: 33.3 µM.
T1 sequence (whole entry): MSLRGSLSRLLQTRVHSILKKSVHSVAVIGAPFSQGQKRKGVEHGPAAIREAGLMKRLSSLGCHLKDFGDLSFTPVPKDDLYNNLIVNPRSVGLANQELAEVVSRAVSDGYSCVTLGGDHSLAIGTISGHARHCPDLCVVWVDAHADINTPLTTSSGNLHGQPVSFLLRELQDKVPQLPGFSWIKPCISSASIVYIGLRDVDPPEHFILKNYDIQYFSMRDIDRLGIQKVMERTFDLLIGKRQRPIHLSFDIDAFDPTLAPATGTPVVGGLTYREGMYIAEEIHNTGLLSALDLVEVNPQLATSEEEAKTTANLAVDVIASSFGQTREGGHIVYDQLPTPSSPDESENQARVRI
Assay type: functional
Parameters: scale not given: in the data most compounds retested in dose-response had high values

SMILES | Percent Effect [%]
Cc1csc(N2CCCN(C(=O)c3c(C)oc(C)c3C)CC2)n1 | -1.77
CCc1nnc(CN2CCCC(c3cc(C(F)(F)F)[nH]n3)C2)o1 (stereo not given) | 3.1
Cc1cnn(CC2CCCCN2C(=O)c2cc(Cl)c[nH]2)c1 (stereo not given) | -5.53
COC(=O)C1CCN(C(=O)c2ccc(C)c(NS(C)(=O)=O)c2)CC1 | -3.85
c1cc(-c2noc(CN3CCn4c(nnc4C4CC4)C3)n2)co1 | 6.15
CN(CC(=O)Nc1ccc(Br)cn1)C(=O)Cc1ccc(O)cc1 | -0.887
CCc1ncc2c(n1)CN(CC(=O)Nc1nnc(C)s1)CC2 | 5.32
COCCN1CCN(Cc2ccc(F)c(C)c2)[C@H]2CS(=O)(=O)C[C@H]21 | 10.8
CNC(=O)N1C[C@H]2C[C@H](C(=O)Nc3ccccc3)[C@@H](C1)O2 | -3.24
Cc1cccc(CN2C(=O)CCC23CCN(c2ncc(F)cn2)CC3)n1 | 5.02
N#Cc1cccc(S(=O)(=O)NC(=O)COc2ccc3c(c2)CCC3)c1 | -0.82
O=C(Cn1cc(-c2ccccc2)ncc1=O)Nc1ccncc1 | 3.85
O=C(N1CCCC1)N1CCC2(CCCN(CCOc3ccccc3)C2)C1 (stereo not given) | -1.37
CNc1cncc(C2CCCN2Cc2c[nH]cn2)n1 (stereo not given) | 2.21
CO[C@@H]1CCN(C(=O)c2ccccn2)[C@H]1Cc1ccccc1 | -0.457
CC1(C)OCC(CNC(=O)c2cnn(-c3cc(Cl)ccc3Cl)c2N)O1 (stereo not given) | 3.98
CN(C)c1ccc(NC(=O)NCc2ccccn2)cn1 | -0.205
Cc1cnn(CC2CCCN2CC(=O)Nc2cc(C(C)(C)C)no2)c1 (stereo not given) | -0.615
Cn1cc(C(=O)N2CCC(Cc3nccs3)CC2)cn1 | -1.33
CN1CCN(CCO)C(=O)C12CCN(Cc1ccsc1)CC2 | 1.83

SMILES | Percent Effect [%]
Cc1ccc(C(=O)N2CCC3(CC2)CC(N2CCOCC2)C3)cc1 | 0.457
Cn1ncc2c1NC(=O)CC2c1ccc(O)cc1 (stereo not given) | -6.64
CNC(=O)c1cc(S(=O)(=O)C(C)C)cs1 | 3.2
CCC1c2ccsc2CCN1C(=O)NCc1cc[nH]n1 (stereo not given) | 0
CC[C@@H]1N(Cc2ccsc2)CCC[C@]12CCC(=O)N2CCOC | 4.11
CCNC(=O)[C@@H]1C[C@@H](NC(=O)Cc2ccncc2)CN1Cc1ccsc1 | -0.35
O=C(NCCO)c1ccn(-c2ccc3ccccn23)n1 | -8.5
NC[C@H]1CC[C@H](C(NC(=O)c2ccccc2)c2ccccn2)CC1 (stereo not given in full) | -2.21
O=C(C1CCOC1)N1CCc2ncc(CNc3ccccn3)n2CC1 (stereo not given) | -1.62
CCc1nc(C2CCCN2CCn2cncn2)no1 (stereo not given) | 3.07
CC(C)(C)n1ncc2c1NC(=O)CC2c1ccsc1 (stereo not given) | 5.94
Cn1nc2c(cc1=O)CN(Cc1nnc(-c3ccco3)o1)CC2 | 1.23
CCc1nc(CC(=O)N2CCCC2Cn2cccn2)cs1 (stereo not given) | 4.43
CC(C)c1nnc2n1CCN(C(=O)c1ccc3cc[nH]c3c1)C2 | 2.66
O=C(O)c1cc(S(=O)(=O)N2CCOc3ccccc32)ccc1F | -0.82
CCCc1cc(CNC(=O)C2CCOc3ccccc3C2)on1 (stereo not given) | 15.7
Cc1cc(NC(=O)NCC2CCOC2)no1 (stereo not given) | 9.76
CC(C)c1nc(C2CCCN2CC(=O)Nc2nncs2)no1 (stereo not given) | -1.33
CCOC1CCCN(C(=O)c2sccc2-n2cnnn2)C1 (stereo not given) | -1.23
CC(=O)N1C[C@@H](c2ccsc2)[C@@H]2CN(Cc3ccccc3)CC[C@@H]21 | 0.885
